About 7,600 (2.4%) of roughly 320,000 compounds were called active. Another 3% or so got no clear call; they are omitted. Shown is part of a subset that was picked to be rich in actives. Values without a mark were called inactive. Calls come from the whole dose curve; as a rule, active = well fitted activation curve with a large enough effect; inconclusive = small, poorly fitted or top-dose-only effect; inactive = no such curve, though single readings can be large or run the other way.
assay: qHTS Assay for NPC1 Promoter Activators; details: Huh7 NPC1 promoter luciferase reporter, 24 h; series mostly up to 9.22 µM; activation: at the top concentration; note: nearly all actives have a fitted effect of over 60% in size;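 for activation: reporter is driven by a mutant NPC1 promoter; % of control where 0% means no effect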
Outline: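 Stably transfected Huh7 (NPC1 promoter→luciferase), 1500 cells/well in Opti-MEM + 10% FBS, 2 h settle, then compound 24 h at 37 °C. Luminescence after 10 min with Amplite reagent.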
Potency is the fitted concentration of half-maximal effect.

SMILES	activation [%]	Potency
CCOc1ccc(-n2c(SCC(N)=O)nnc2-c2ccco2)cc1	1.18	–
CN(C(=O)CN1C(=O)/C(=C/c2ccc(Cl)cc2)SC1=S)C1CCS(=O)(=O)C1 (centres undefined)	-6.81	–
CN(C)S(=O)(=O)c1cccc(NC(=O)COc2ccc3ccccc3c2)c1	-1.39	–
CC1(C)NC(=O)N(CC(=O)N2CCN(S(=O)(=O)c3ccccc3F)CC2)C1=O	-4.7	–
CC(C)c1nc2cc(C(=O)NC(C)c3cnn(C)c3)ccc2o1 (centres undefined)	-0.273	–
CC(=O)c1cc(C#N)c(SCC(=O)C(C)(C)C)nc1C	–	3.16 µM (active)
CCOc1ccc(C(=O)CCC(=O)Nc2ccncc2)cc1	-3.49	–
CCN1/C(=C/c2ccc3ccc(C)cc3[n+]2CC)Sc2ccccc21	-14.2	–
Cn1c(SCC(=O)Nc2nccs2)nnc1-c1cccnc1	-0.463	–
O=C(NCCC1=CCCCC1)c1ccc(-n2cncn2)cc1	–	3.55 µM (active)
CC(C)n1ncc2c(C(=O)Nc3ccc(CC#N)cc3)cc(C3CC3)nc21	2.63	–
O=C(OCC(=O)N1CCc2ccccc21)C1CCCN1S(=O)(=O)c1ccc(Cl)cc1 (centres undefined)	-2.44	–
COc1cccc2cc(C(N)=O)/c(=N\NC(=O)c3ccccc3)oc12	–	2.82 µM (active)
CC(=O)CCC(=O)c1ccc2ccccc2c1	8.66	–
CCc1ccc(OCC(=O)OC(C)C(=O)NC2CC2)cc1 (centres undefined)	-4.04	–
CN(CC(=O)Nc1ccc(F)c(F)c1F)C(=O)C1CC(=O)N(C2CCCC2)C1 (centres undefined)	0.171	–
COc1ccc(C2=NOC(COC(=O)c3ccc4ccccc4n3)C2)cc1 (centres undefined)	1.95	–
Cc1ccc(Nc2ncnc3c2cnn3C)c(C)c1	-1.96	–
O=C(Nc1cc(C(F)(F)F)ccc1Cl)c1cc(C2CC2)on1	18.3	–
CCN1C(=O)C(=O)N(CC(=O)Nc2cc(C)ccc2C)C1=O	4.28	–
O=C(Nc1ccccc1-c1nc2ccccc2[nH]c1=O)c1cccs1	-2.41	–
CC(OC(=O)c1ccccc1NCCO)C(=O)Nc1ccnn1C(C)C (centres undefined)	1.15	–

SMILES	activation [%]	Potency
COc1cc(SC)ccc1C(=O)N(Cc1ccccc1)c1ccccc1	-0.508	–
CC(OC(=O)c1cc2ccccc2o1)C(=O)Nc1ccc(N2CCOCC2)cc1 (centres undefined)	1.21	–
O=C(NCCc1ccc(F)cc1)c1ccc(S(=O)(=O)N2CCCCC2)cc1	-0.529	–
Nc1nonc1-c1noc(-c2ccc(Br)o2)n1	15.3	–
O=C(COC(=O)CNC(=O)c1ccccc1F)NCC(F)(F)F	-10.8	–
O=C(Nc1cccc(F)c1)NC1CCCc2ccccc21 (centres undefined)	-3.18	–
c1cnc(Nc2nc(-c3ccc4ccccc4c3)cs2)nc1	–	0.282 µM (active)
Nc1nonc1C(=O)NCCc1ccccc1	-0.723	–
COc1ccc2ccn(C)c2c1	0.38	–
O=C(NCCc1cccc(F)c1)C1CCCN(c2nc3ccccc3s2)C1 (centres undefined)	3.92	–
OC(c1nc2ccccc2[nH]1)C(O)C(O)C(O)c1nc2ccccc2[nH]1 (centres undefined)	0.601	–
O=C(/C=C/c1ccccc1)Nc1nnc(SCC(=O)c2ccc3ccccc3c2)s1	-0.211	–
CCn1nc(C(=O)OCC(=O)N2c3ccccc3CC2C)c2ccccc2c1=O (centres undefined)	-6.18	–
Cc1ccc(NC(=O)Nc2ccc3oc(C)nc3c2)cc1	–	1.12 µM (active)
Cc1occc1-c1nnc(SCC(=O)NC2(C#N)CCCC2)n1C	-2.37	–
CC(C)N(C(=O)CSc1nnc(NC2CC2)s1)c1ccccc1	0.279	–
CCOC(=O)c1ccc(NC2Nc3cc(C)nn3S2)cc1 (centres undefined)	2.46	–
O=C(Nc1ccc2c(c1)OCCO2)c1ccoc1	29.1	–
CC(C)CCNC(=O)c1ccc2c(Cl)c3c(nc2c1)CCC3	–	2 µM (active)
Cc1ccc(S(=O)(=O)NCCC(=O)NCc2ccc(Cl)cc2)cc1C	-0.223	–
CS(=O)(=O)N1CCN(c2cccc(Cl)n2)CC1	2.53	–
Cc1ccc(S(=O)(=O)N(NC2=NS(=O)(=O)c3ccccc32)C(=O)c2ccccc2)cc1	-4.49	–

SMILES	activation [%]	Potency
COc1ccc(NC(=O)COC(=O)c2n[nH]c3ccccc23)c(OC)c1	1.11	–
CC(=O)c1sc(NC(=O)C2=NN(c3ccccc3)C(=O)CC2)nc1C	-2.55	–
CCOc1ccccc1-c1cc(C(=O)N2CCOCC2)c2ccccc2n1	3.04	–
Cc1nn(-c2ccc([N+](=O)[O-])cc2)c(N)c1-c1ccccc1	–	1.58 µM (active)
O=C(COC(=O)c1ccc(O)cc1O)NNC(=O)c1cccs1	-3.96	–
COc1ccc(C(C)(C)C)cc1NC(=O)CCN1C(=O)C2CCCCC2C1=O (centres undefined)	1.7	–
O=C(CN(c1cc(C(F)(F)F)ccc1Cl)S(=O)(=O)c1ccccc1)NCc1cccnc1	-7.53	–
Cc1nc(N2CCCCC2)sc1C=O	0.38	–
COC(=O)c1c(NC(C)=O)sc(C(=O)Nc2ccccc2OC)c1C	-0.966	–
CN1CCN(c2ccc(NC(=O)c3ccc4c(c3)OCCO4)cc2Cl)CC1	–	3.55 µM (active)
O=C(OCc1cc(=O)n2ccsc2n1)C1(c2ccc(Cl)cc2)CC1	1.14	–
Cc1ccc(S(=O)(=O)N2CCN(c3ncnc4ccccc34)CC2)cc1	-25.2	–
COc1ccc(C2COC(=O)C2=N)c(NC(=O)c2ccccc2)c1 (centres undefined)	-2.74	–
O=C(CN1CCN(S(=O)(=O)c2ccc(Cl)s2)CC1)N1CCCCC1	-0.339	–
O=C(c1cn(-c2ccccc2)nc1-c1cccnc1)N1CCN(S(=O)(=O)c2ccccc2F)CC1	-2.08	–
COc1cccc(CC(=O)Nc2ccc(-c3csc(C)n3)cc2)c1	1.47	–
O=C(NCCc1ccc(F)cc1)c1ccc2nccnc2c1	–	1.78 µM (active)
COc1ccc(C(=O)O/N=C(\N)c2ccccn2)cc1[N+](=O)[O-]	–	2.51 µM (active)
Cc1nc2ccc(NC(=O)C(F)(F)F)cc2o1	0.865	–
O=C(/C=C/c1ccco1)NC(=S)Nc1ccccc1Br	-4.13	–
Cc1cccc(C(=O)c2cccc(C)c2)c1	-0.639	–
O=C(Cn1nnc(-c2ccccc2)n1)NC(=O)NC1CCCC1	-1.17	–

SMILES	activation [%]	Potency
COc1ccc(Br)cc1C(=O)NC(=S)Nc1cc(-c2nc3ccccc3[nH]2)ccc1C	11.1	–
COc1ccc(-c2sc3ccc(OC)cc3c2C#Cc2ccccn2)cc1	22	–
CCCNC(=O)c1c(Cl)cnn1-c1ccc(C)cc1	–	2.51 µM (active)
Nc1cccc(CCc2nc3ccccc3[nH]2)c1	3.82	–
Cc1ccc(SCCSc2ncccn2)cc1	–	1.26 µM (active)
CCC1(CC)NC(=O)N(CC(=O)OCC(=O)c2cc(C)c(C)cc2C)C1=O	-2.6	–
CCOC(=O)c1sc(NC(=O)COc2ncnc3ccccc23)c(C(=O)OCC)c1C	0.322	–
CC(C)COC(=O)c1ccc(NC(=O)C2C3C=CC(C3)C2C(=O)O)cc1 (centres undefined)	–	2.24 µM (active)
CN(C(=O)Cn1nnc(-c2ccc(F)cc2)n1)C1CCS(=O)(=O)C1 (centres undefined)	-1.79	–
O=c1c2ccccc2c(-c2ccc(F)cc2)nn1-c1ccc(C(F)(F)F)cc1	-4.99	–
O=C(NCCCNC(=O)c1ccccc1Cl)c1cnccn1	-0.803	–
O=C(c1ccc(Br)o1)N(c1ccccn1)C1CCCCC1	0.227	–
CCOc1ncccc1C(=O)OCC(=O)c1c[nH]c2ccccc12	11.7	–
O=C(N[C@@H](Cc1c[nH]c2ccccc12)C(=O)O)OCC1c2ccccc2-c2ccccc21	-7.22	–
Cc1cc(C)c(CN2CCN(C(=O)Cn3ccc(NC(=O)OCc4ccccc4)nc3=O)CC2)c(C)c1	-15	–
O=C(CSCc1ccc(Cl)cc1)N1CCCCC1	–	6.31 µM (active)
CCc1ccc(NC(=O)N2CCc3ccccc3C2)cc1	–	2.24 µM (active)
COc1cccc(/C=C2\C=C(c3ccc(C)cc3)OC2=O)c1OC(C)=O	10.1	–
Cc1ccc(/C=N/NC(=O)c2cc3ccccc3cc2O)o1	19.5	–
O=C(NC1CCCC1)c1cc(-c2ccccc2)on1	–	1.26 µM (active)
Cc1ccc(S(=O)(=O)N2CC(O)C[C@H]2C(=O)OCC(=O)Nc2ccc(N3CCOCC3)cc2)cc1C (some centres undefined)	-1.79	–
O=C(NC1=NCCS1)c1ccc(Cl)s1	–	2.51 µM (active)

SMILES	activation [%]	Potency
Cc1onc(-c2ccccc2)c1C(=O)N1CCN(S(=O)(=O)c2ccccc2C(F)(F)F)CC1	-1.13	–
Cc1cccc(NC(=O)/C=C/c2ccc3c(c2)OCO3)n1	–	1.41 µM (active)
COC(=O)c1ccc(C23CC4(C2)[C@H](CN(Cc2cccnc2)[C@@H]4c2ccccc2)C3c2ccc(Cl)nc2)cc1 (some centres undefined)	-3.01	–
CC(C)(CNC(=O)CNC(=O)C1CCCCC1)N1CCOCC1	-1.13	–
CC(=O)Oc1cccc(C(=O)Nc2ccccc2NC(=O)c2cccc(OC(C)=O)c2)c1	-1.5	–
CCC(=O)N1CCCc2ccccc21	0.602	–
CC(Oc1ccc(Br)cc1)C(=O)NC1CCCCCC1 (centres undefined)	17.9	–
Cc1ccc(OCC(=O)Nc2ccccc2C(=O)NC2CC2)cc1	0.788	–
Cc1cnc(NC(=O)C2CCCC2)s1	11.4	–
CN(C)c1ccc(-c2nnc(-c3cccnc3)o2)cc1	–	1.12 µM (active)
CC1CCCN(C(=O)c2cc(-c3ccco3)nc3ccccc23)C1 (centres undefined)	-2.25	–
CCOC(=O)CSc1nnc(NC(=O)c2cccc(S(=O)(=O)N3CCCC3)c2)s1	-5.45	–
COc1ccc(C)cc1NC(=O)c1cc(-c2ccccc2)nc2c1cnn2C(C)C	-0.793	–
CC(OC(=O)CN1C(=O)c2ccccc2C1=O)C(=O)c1ccccc1 (centres undefined)	0.525	–
Cc1cccc(-n2cnc(C(=O)Nc3cccnc3)c2)n1	–	2.82 µM (active)
C/C(=N\NC(=O)c1cccnc1)c1ccc(-c2ccccc2)cc1	2.31	–
CCCCC(CC)C(=O)Nc1ccc(Cl)cn1 (centres undefined)	0.296	–
N#Cc1c(NC(=O)CCCl)sc2c1CCCCC2	-1.63	–
COc1ccc(N=C(C)c2sc3ccccc3c2O)cc1	–	0.708 µM (active)
O=[N+]([O-])c1cc(Br)c(O)c(/C=N/Nc2nc3ccccc3s2)c1	-6.54	–
CC(C)CNC(=S)Nc1ccc(F)cc1	-0.0843	–

Source: PubChem BioAssay AID485313 (National Center for Advancing Translational Sciences (NCATS), 2010)
